# Measurements as given in PubChem BioAssay AID651768 (National Center for Advancing Translational Sciences (NCATS), 2012).
# The whole screen tested about 360,000 compounds, of which about 1,700 (0.47%) were called active. Roughly 2% stayed inconclusive and do not appear here. Calls follow the shape of the dose curve; as a rule, active = well fitted inhibition curve with a large enough effect; inconclusive = small, poorly fitted or top-dose-only effect; inactive = no such curve, though single readings can be large or run the other way. Shown is part of a subset that was picked to be rich in actives.
# Target: Bifunctional 3'-5' exonuclease/ATP-dependent helicase WRN (Homo sapiens) (UniProt Q14191)
# Experiment: qHTS for Inhibitors of WRN Helicase; also: nearly all actives have a fitted effect of over 55% in size
# Settings: WRN helicase unwinding, fluorescent forked duplex, kinetic; series mostly up to 114 µM; activity change, negative = inhibition: at the top concentration
# In short: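 Primary qHTS, 1536-well format. 20 nM WRN + compound, 15 min RT; start with 100 nM forked fluorophore/quencher duplex, 2 mM ATP (final); kinetic read ex 525/em 598 nm.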
# % is scaled to controls: 0 for no effect and ±100 for the full control effect; potency is read from the fitted curve at half-maximal effect.
# Chain of Bifunctional 3'-5' exonuclease/ATP-dependent helicase WRN (Homo sapiens) (Q14191 whole entry, looked up): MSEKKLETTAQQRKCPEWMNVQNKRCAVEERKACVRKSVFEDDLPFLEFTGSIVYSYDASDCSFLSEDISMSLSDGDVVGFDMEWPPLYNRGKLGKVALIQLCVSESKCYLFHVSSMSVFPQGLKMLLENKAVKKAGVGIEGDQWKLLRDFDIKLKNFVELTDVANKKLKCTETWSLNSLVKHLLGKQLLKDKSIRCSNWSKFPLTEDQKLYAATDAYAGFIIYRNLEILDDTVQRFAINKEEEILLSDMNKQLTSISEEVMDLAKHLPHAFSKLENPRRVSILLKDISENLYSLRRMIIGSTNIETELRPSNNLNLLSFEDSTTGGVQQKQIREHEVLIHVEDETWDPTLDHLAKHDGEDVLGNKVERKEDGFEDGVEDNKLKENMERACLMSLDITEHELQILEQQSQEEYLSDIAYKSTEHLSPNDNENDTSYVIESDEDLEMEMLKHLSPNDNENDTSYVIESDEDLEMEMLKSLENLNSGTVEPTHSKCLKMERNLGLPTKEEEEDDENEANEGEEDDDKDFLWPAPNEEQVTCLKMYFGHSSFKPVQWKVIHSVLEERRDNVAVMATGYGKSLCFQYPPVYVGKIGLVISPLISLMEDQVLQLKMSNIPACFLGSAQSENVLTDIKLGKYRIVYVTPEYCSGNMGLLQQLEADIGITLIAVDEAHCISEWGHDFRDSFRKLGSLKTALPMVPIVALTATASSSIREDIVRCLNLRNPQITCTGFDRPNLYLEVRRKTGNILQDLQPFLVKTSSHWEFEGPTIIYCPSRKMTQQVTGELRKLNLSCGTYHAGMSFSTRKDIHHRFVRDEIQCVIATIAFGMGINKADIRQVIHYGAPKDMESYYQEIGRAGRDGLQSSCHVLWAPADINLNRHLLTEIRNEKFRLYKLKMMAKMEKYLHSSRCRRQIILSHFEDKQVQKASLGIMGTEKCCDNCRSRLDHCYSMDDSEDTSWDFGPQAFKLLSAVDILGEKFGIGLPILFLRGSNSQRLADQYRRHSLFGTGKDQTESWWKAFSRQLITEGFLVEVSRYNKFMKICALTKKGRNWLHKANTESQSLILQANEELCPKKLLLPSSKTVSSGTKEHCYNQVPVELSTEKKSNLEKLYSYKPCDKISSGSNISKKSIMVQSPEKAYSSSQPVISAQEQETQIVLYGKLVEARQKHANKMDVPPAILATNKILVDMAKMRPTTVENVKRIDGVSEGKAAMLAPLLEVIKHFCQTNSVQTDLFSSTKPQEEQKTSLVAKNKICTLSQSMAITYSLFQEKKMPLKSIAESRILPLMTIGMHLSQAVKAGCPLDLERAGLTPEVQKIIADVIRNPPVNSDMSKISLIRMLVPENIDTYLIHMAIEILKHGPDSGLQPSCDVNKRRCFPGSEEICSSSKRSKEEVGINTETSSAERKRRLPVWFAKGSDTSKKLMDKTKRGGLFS
SMILES,"activity change, negative = inhibition",Potency
C#CCOCCOCCOCCNc1nc(N2CCN(C(=O)CCCCCCCCCCNC(=O)[C@H](CCCCN)n3cc(C)nn3)CC2)nc(N2CCN(C(=O)CCCCCCCCCCNC(=O)[C@H](CO)n3cc(CCCSC)nn3)CC2)n1,,50.1 µM (active)
COc1ccc(C(C[N+](=O)[O-])n2nc(C)cc2C)cc1 (stereo not drawn),,39.8 µM (active)
Cc1cccc(C(=O)NNC(=O)CSc2nnc(C(C)C)n2C)c1,-22% (inactive),
O=C1CC2(CCCCC2)Oc2ccc(OCC(=O)N3CCOCC3)cc21,-7.15% (inactive),
C#CCOCCOCCOCCNc1nc(N2CCN(C(=O)CCCCCCCCCCNC(=O)[C@H]([C@@H](C)CC)n3cc(CCCCN=C(N)N)nn3)CC2)nc(N2CCN(C(=O)CCCCCCCCCCNC(=O)[C@H](CO)n3cc(CCCSC)nn3)CC2)n1,,25.1 µM (active)
COc1ccc(CS(=O)/C(Cl)=C(/Cl)C(=O)Nc2ccc(OC)nc2)cc1 (stereo not drawn),,17.8 µM (active)
NC(=O)CSC1=Nc2ccccc2C2=NC(CCC(=O)NCc3ccc(F)cc3)C(=O)N12 (stereo not drawn),-10% (inactive),
O=C(CSC(=S)N1CCOCC1)c1ccccc1,-0.697% (inactive),
O=C(CC1SC(N2CCOCC2)=NC1=O)Nc1ccccc1F (stereo not drawn),6.19% (inactive),
FC(F)(F)C1CCCN(c2nsc3ccccc23)C1 (stereo not drawn),,22.4 µM (active)
O=C(CCCCCn1c(=S)[nH]c2ccsc2c1=O)NC1CCCCC1,1.73% (inactive),
O=C(c1cc2cc(Br)cc(Br)c2oc1=O)N1CCOCC1,18.6% (inactive),
Cn1ccc(=Nc2ccc(NC(=O)c3ccc(N=c4ccn(C)c5ccc([N+](=O)[O-])cc45)cc3)cc2)cc1,,39.8 µM (active)
COC(=O)[C@]1(Cc2ccccc2)N[C@H](CN(C)S(=O)(=O)c2ccc(OC(F)(F)F)cc2)[C@@H]2C(=O)N(C)C(=O)[C@@H]21,-3.83% (inactive),
COc1ccc(/C=C2/C(=O)N(c3ccccc3)N=C2C)c(OC)c1,-30.6% [at 11.6 µM] (inactive),
O=C(c1ncn2c1c(=O)[nH]c1ccccc12)N1CCc2ccccc2C1,2.79% (inactive),
O=C(COC(=O)c1cnccn1)Nc1ccc(Cl)cc1C(F)(F)F,-3.76% (inactive),
CCCCN(C=O)c1c(CC)nc2c(OCc3ccccc3C(=O)OC)cccn12,,inactive
Cc1ccc(S(=O)(=O)NCCC(=O)NNC(=O)C2COc3ccccc3O2)cc1 (stereo not drawn),1.81% (inactive),
CCCCCCCNc1nc(Cl)nc(NCCO)n1,10.9% (inactive),
O=C1C2C3C=CC(C4CC34)C2C(=O)N1/N=C/c1ccc(-c2ccccc2[N+](=O)[O-])o1 (stereo not drawn),-4.13% (inactive),
Nc1[nH]c(=S)nc2nc(-c3ccccc3)c(-c3ccccc3)nc12,-29.2% (inactive),
Cc1nnc(-c2ccc(Oc3ccc(C)c(C)c3)c([N+](=O)[O-])c2)o1,6.78% (inactive),
C[C@@H]1CN([C@H](C)CO)C(=O)CCCn2cc(nn2)CO[C@H]1CN(C)S(=O)(=O)c1ccc(Oc2ccccc2)nc1,6.33% (inactive),
CC12CCC(C(=O)N(CCC#N)CCC#N)(CC1=O)C2(C)C (stereo not drawn),-12% (inactive),

SMILES,"activity change, negative = inhibition",Potency
CCOC(=O)N1CCN(C(=O)c2ccc(CN(c3ccc(C)c(C)c3)S(C)(=O)=O)cc2)CC1,2.1% (inactive),
CCc1nnc(NC(=O)c2ccco2)s1,22% (inactive),
O=C(Cn1nnc2ccccc2c1=O)NCc1ccc(Cl)cc1,7.75% (inactive),
N#Cc1ccc(OCC(=O)NC(=O)NC2CCS(=O)(=O)C2)cc1 (stereo not drawn),0.741% (inactive),
COC(=O)C1=CN(c2c(C)cc(C)cc2C)C(N)=C(C#N)C1c1cccc(F)c1 (stereo not drawn),-5.53% (inactive),
[O-][n+]1c2c(nn1-c1ccc(Cl)c(Cl)c1)-c1nonc1CC2,3.25% (inactive),
CCc1ccc(CN(C)C(=O)CCc2nnc(-c3ccc(-c4ccccc4)cc3)o2)nc1,-8.97% (inactive),
C[C@H]1CN([C@@H](C)CO)C(=O)CCCn2nncc2CO[C@@H]1CN(C)S(=O)(=O)c1cccc(C#N)c1,-1.02% (inactive),
CCOC(=O)N1CCC(NC(=O)CN2C(=O)COc3ccc(C(C)(C)C)cc32)CC1,3.66% (inactive),
c1ccc(CSc2nnc(-c3ccco3)c(-c3ccco3)n2)cc1,,28.2 µM (active)
O=S(=O)(O)c1cc2onnc2c2ccccc12,,56.2 µM (active)
O=S(=O)(NC1CC1)c1ccc(F)c(F)c1,6.22% (inactive),
COc1ccc(C(O)c2nc(-c3ccc(OC)nc3)cs2)cc1 (stereo not drawn),-0.589% (inactive),
CC1CCCN(CCCNC(=O)CN2C(=O)COc3ccc(S(=O)(=O)N4CCOCC4)cc32)C1 (stereo not drawn),-5.24% (inactive),
O=C(NCCc1ccco1)c1nn(Cc2ccccc2)c(=O)c2ccccc12,-18.2% (inactive),
CO/N=C/c1ccc(N2CCN(C(=O)c3cccc(Cl)c3)CC2)c([N+](=O)[O-])c1,-2.66% (inactive),
O=C(O)CSC(NC(=O)c1cccnc1)(C(F)(F)F)C(F)(F)F,-5.55% (inactive),
C/C=C\C=C\C(=O)N1CC2(CC(c3cccc(NC(=O)/C(C)=C\C)c3)=NO2)C[C@H]1C(N)=O (stereo partly drawn),-13.3% [at 11.6 µM] (inactive),
COc1c(Br)cc2c(C)c(C(=O)N3CCOCC3)oc2c1Br,-1.91% (inactive),
O=C(N/N=C/c1sc(N2CCCCC2)nc1-c1cccs1)c1cccnc1,-17.8% (inactive),
CSc1nnc(SCc2nc3sc(C(=O)O)c(C)c3c(=O)[nH]2)s1,,35.5 µM (active)
O=C(NCCCn1ccnc1)C(=O)c1cn(CC(=O)N2CCCCCC2)c2ccccc12,-2.75% (inactive),
COCCNC(=O)Nc1ccc2nc(-c3ccco3)c(-c3ccco3)nc2c1,,14.1 µM (active)
O=C(NC1=CC(=O)c2ccccc2C1=O)c1ccccc1,-14.7% (inactive),
COc1ccc(S(=O)(=O)N2CCN(CC(=O)N3c4ccccc4CC3C)CC2)cc1OC (stereo not drawn),-4.62% (inactive),

SMILES,"activity change, negative = inhibition",Potency
COC(=O)[C@@]12C[C@@H](CC(=O)NCCCCc3ccccc3)C(=O)N(Cc3ccccc3)C1=CCC(C)(C)C2,-4.01% (inactive),
COc1ccc(Br)c(Cn2c(C)c(C(=O)NCc3cccs3)sc2=O)c1,1.69% [at 57.1 µM] (inactive),
O=C(CN1CCN(c2ccccc2F)CC1)c1ccc2c(c1)OCO2,-4.89% (inactive),
CCN(C(=O)COC(=O)/C=C/c1nc2ccccc2s1)C1CCS(=O)(=O)C1 (stereo not drawn),-4.22% (inactive),
CCOC(=O)COc1cc(OCC(=O)OCC)c2c(=O)cc(-c3ccccc3)oc2c1,1.62% (inactive),
Cc1ccc(Cc2cnc(N)s2)o1,,44.7 µM (active)
Cc1cc(C(=O)OC(C)C(=O)Nc2cccc(S(=O)(=O)N3CCOCC3)c2)c(C)o1 (stereo not drawn),-4.49% (inactive),
COC(=O)C1=C(C(=O)OC)[C@@H]2N(C)c3ccccc3[C@@]23C[C@@H](C(=O)OC)N(C(=O)c2ccco2)C3=N1,2.76% (inactive),
O=C(CN1C(=O)c2cccc3cccc1c23)Nc1ccccc1,-0.0297% [at 11.6 µM] (inactive),
C=C1C(=O)OC2C1CCC(C)=CCCC1(C)OC21 (stereo not drawn),-21.4% (inactive),
CC(C)c1ccc2c(c1)c(SC(C)(C)C)c(CC(C)(C)C(=O)O)n2Cc1ccc(Cl)cc1,,50.1 µM (active)
CN(Cc1c(F)cccc1Cl)S(=O)(=O)c1cccs1,-5.6% (inactive),
CCN1CCC(O)(/C=C/c2ccc(C)cc2)C(C(=O)/C=C/c2ccc(C)cc2)C1 (stereo not drawn),,14.1 µM (active)
Cc1cccc(C)c1Nc1nnc(SCC(=O)NCCCN2CCCC2=O)s1,-7.98% (inactive),
O=C(CSC(=S)N1CCCCC1)c1c(F)cccc1F,8.5% (inactive),
CC1CCCC(NC(=O)c2cc(-c3ccncc3)nc3ccccc23)C1C (stereo not drawn),1.59% (inactive),
CCCCCNC(=O)C1C(=O)Nc2ccccc2C(=O)N1C(C)(C)C (stereo not drawn),4.68% (inactive),
COC(=O)/C=C\C(=O)Nc1cccc([N+](=O)[O-])c1,,28.2 µM (active)
CC(C)C[C@H]1CN([C@@H](Cc2ccccc2)CN2CCC[C@@H]2CN2C(=O)C(=O)NC[C@@H]2Cc2ccc(O)cc2)C(=O)C(=O)N1CCc1ccccc1,-7.43% (inactive),
CCc1ccccc1NC(=O)CN(c1ccc(OC)cc1OC)S(=O)(=O)c1ccccc1[N+](=O)[O-],-11.4% (inactive),
Cc1cc(=O)oc2cc(OC(C)C(=O)NCCc3ccc(S(N)(=O)=O)cc3)ccc12 (stereo not drawn),6.34% (inactive),
Cc1ccc(CCC(=O)Nc2ncc(Cc3cc(Cl)ccc3Cl)s2)o1,-18.6% (inactive),
O=C(CCS(=O)(=O)c1ccc(Br)cc1)NCCc1ccc(Cl)cc1,-8.96% [at 11.6 µM] (inactive),
Cc1c(C(=O)NCCN(C)C)oc2ccc(S(=O)(=O)N3CCCC3)cc12,0.474% (inactive),
CCC1(c2ccccc2)NC(=O)N(CC(=O)c2ccc3c(c2)OCO3)C1=O (stereo not drawn),-8.83% (inactive),

SMILES,"activity change, negative = inhibition",Potency
CN(C(=O)COC(=O)c1cc(-c2ccco2)nc2ccccc12)C1CCS(=O)(=O)C1 (stereo not drawn),,31.6 µM (active)
O=C(N/N=C/c1ccco1)c1ccc(C(=O)N/N=C/c2ccco2)o1,,39.8 µM (active)
CN1C=CC=C/C1=C1\SC(=S)N(Cc2ccccc2)C1=O,-16.5% (inactive),
O=C(/C=C/c1cccs1)NCc1cccnc1,1.39% (inactive),
O=S(=O)(Nc1ccc(OC(F)(F)F)cc1)c1cccc2nonc12,-10.1% (inactive),
O=C(NCc1ccncc1)C(=O)NCC1OCCN1S(=O)(=O)c1ccc(Br)cc1 (stereo not drawn),-13.3% (inactive),
CN(C)c1nc(NN)nc(Nc2ccc(F)cc2)n1,-7.55% (inactive),
C=CC(=O)Nc1ccc(Nc2ccnc(Nc3ccc(N4CCN(C)CC4)cc3)n2)cc1,,50.1 µM (active)
CCOc1ccc(OCC)c(NC(=O)CCS(=O)(=O)c2ccc(C)cc2)c1,-5.18% (inactive),
CC(C(=O)NC1CCS(=O)(=O)C1)N1C(=O)/C(=C/c2ccc(Cl)cc2)SC1=S (stereo not drawn),-8.03% (inactive),
Cc1nnsc1S(=O)(=O)Cc1ccccc1Cl,6.13% (inactive),
COc1ccccc1Cc1c(-c2ccc(Cl)cc2)nc2c3ccccc3ccn12,0.986% (inactive),
COC(=O)[C@@]12C[C@@H](CC(=O)NCCCCc3ccccc3)C(=O)N(CCc3ccc(OC)c(OC)c3)C1=CCC(C)(C)C2,-4.17% (inactive),
CC(C)NC(=S)Nc1cccc2cnccc12,-2.33% (inactive),
CCC(=O)Nc1c(C)n[nH]c1C,-26.6% (inactive),
S=c1[nH]nc(-c2cc(-c3ccccc3)n[nH]2)n1/N=C/c1c2ccccc2cc2ccccc12,,50.1 µM (active)
COc1ccc(Br)cc1/C=N/Nc1ccc(S(=O)(=O)Nc2ccccc2C(=O)O)cc1[N+](=O)[O-],,39.8 µM (active)
O=c1[nH]oc(O)c1-c1ncc(C(F)(F)F)cc1Cl,-5.42% (inactive),
C=CCN1CCN(c2ccncc2S(=O)(=O)N2CCN(C)CC2)CC1,-5.89% (inactive),
CCC1OC(C2CC2)CC2=C1C(=O)OC(C)(C)O2 (stereo not drawn),1.03% (inactive),
O=C(O)CSc1ccc(S(=O)(=O)N2CCCC2)cn1,2.34% (inactive),
CCOC(=O)N1CCN(C(=O)COC(=O)c2cccc(S(C)(=O)=O)c2)CC1,-2.83% (inactive),
O=c1/c(=C/c2ccc(CNS(=O)(=O)c3ccccc3)o2)sc2n1CCN=2,-17.2% [at 57.1 µM] (inactive),
